In PubChem BioAssay (NCI):
This is part of a sample that, as a whole, favours compounds with a hit. Of some 79,000 tested, about 15% had one in any assay. Values without a mark were called inactive. Active and inactive are the calls of the source. Rule as the data show it: active = growth inhibition above about 70%; inactive = the rest.

What was measured:
[1] = NCI Yeast Anticancer Drug Screen. Data for the rad50 strain (AID 155);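 also: 0% = growth of vehicle-only cultures of the same strain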; conditions: S. cerevisiae rad50 strain growth inhibition; at 50.0 µM; hits give high values
Outline: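 Relative growth inhibition (compound vs vehicle) was measured in yeast with a defined repair-gene alteration.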

[2] = NCI Yeast Anticancer Drug Screen. Data for the mec2-1 strain (AID 157); conditions: S. cerevisiae mec2-1 strain, at 50.0 µM, hits give high values
Outline: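 Mutant yeast (mec2-1) grown with compound; growth inhibition relative to vehicle control reported.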

[3] = NCI Yeast Anticancer Drug Screen. Data for the sgs1 mgt1 strain (AID 161);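 also: 0% = growth of cultures given vehicle only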; conditions: S. cerevisiae sgs1 mgt1 strain, at 50.0 µM, hits give high values
Outline: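 Growth of a repair-deficient yeast mutant was monitored after compound treatment and expressed as inhibition relative to vehicle-treated cultures.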

[4] = NCI Yeast Anticancer Drug Screen. Data for the cln2 rad14 strain (AID 165);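 also: 0% = growth equal to vehicle treated cultures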; conditions: S. cerevisiae cln2 rad14 strain, at 50.0 µM, hits give high values
Outline: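 Readout is yeast growth inhibition versus vehicle-treated controls, using a strain with cln2 and rad14 alterations exposed to compound.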

[5] = NCI Yeast Anticancer Drug Screen. Data for the bub3 strain (AID 167); conditions: S. cerevisiae bub3 mutant strain, at 50.0 µM, hits give high values
Outline: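 Screening used yeast with an engineered genetic alteration affecting cell cycle control. Compound-exposed cultures were compared with vehicle cultures, and reduced growth was taken as inhibition.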

[6] = NCI Yeast Anticancer Drug Screen. Data for the mlh1 rad18 strain (AID 175); conditions: S. cerevisiae mlh1 rad18 strain growth inhibition; at 50.0 µM; hits give high values
Outline: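 Genetically defined yeast (DNA repair-deficient) exposed to compounds; growth inhibition determined relative to vehicle.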

| Structure (SMILES) | growth inhibition [1] | growth inhibition [2] | growth inhibition [3] | growth inhibition [4] | growth inhibition [5] | growth inhibition [6] |
| --- | --- | --- | --- | --- | --- | --- |
| CCCCc1ccc(Nc2nc(=S)c3[nH]cnc3[nH]2)cc1 | 26.9% | 19.6% | 32.2% | 23.9% | 35% | 6.5% |
| CCc1nnc2sc(=S)[nH]n12 | -7.65% | -14.6% | -15.8% | -7.4% | 2.45% | -12.9% |
| CCOC(=O)CCCl | 24% | 15.6% | -2.95% | 30.2% | 31.3% | 12.8% |
| CCOC(=O)/C(=C\c1ccccc1)c1nc2ccccc2[nH]1 | -1.2% | -13.2% | -15.4% | -15.5% | -14.7% | -13.6% |
| O=c1oc2c3ccc4ccccc4c3n(CCN3CCCCC3)c2c2ccccc12 | 30.4% | 53.6% | 22.9% | 32.5% | 44.3% | 77.1% (active) |
| COC(=O)CCCCC#CCCCCC(=O)OC | 3.25% | 38.6% | -4.65% | -2.6% | 12.2% | 12.9% |
| CC(=O)OCC1OC(OC(C)=O)C(NC(=O)c2ccc(Br)cc2)C(OC(C)=O)C1OC(C)=O (configuration not stated) | 42.1% | 19.4% | 39.5% | 19.6% | -1.1% | 31.8% |
| COC1=CC(=O)N(C(=O)C2CSC(C(CO)NC(=O)c3csc(/C=N/O)n3)=N2)C1 (configuration not stated) | 1.85% | -11.3% | 8.9% | -4.15% | -6.25% | 19.9% |
| CCOC(=O)C1C(C)NC(C)C(C(=O)OCC)C1c1ccccc1Cl (configuration not stated) | 11.1% | 6.25% | 6.35% | 4.25% | 2.9% | 9.8% |
| O=C(NCCCCCCNC(=O)c1cc(-c2ccccc2)nc2ccccc12)c1cc(-c2ccccc2)nc2ccccc12 | -33% | -18% | -42.6% | -17.4% | -27.3% | -17.4% |
| CCCCCCCCCCCCSC(=O)NCCC | -3.75% | -2.05% | 1.6% | 0.05% | 3.45% | 1.4% |
| O=C(CCN1CCOCC1)Nc1ccc(F)cc1F | -18.8% | 3.35% | -3.15% | 7.25% | -36.5% | -6.1% |
| CC(C)OC(=S)Nc1ccc(Cl)c(COC(C)(C)C)c1 | -5.8% | -16.2% | -4.65% | 7.6% | -10.1% | -7.4% |
| COc1ccc(N2C(=O)CSC2c2c[nH]c3ccccc23)cc1 (configuration not stated) | -39.2% | -43.5% | -49.6% | -16.1% | -44% | -47% |
| COc1ccc2nc(N(C)C)cc(N(C)C)c2c1 | -10.6% | 5.6% | -2.4% | -34.8% | 4.6% | -5% |
| CC1(C)Oc2ccc(NC(=O)CCC(N)C(=O)O)cc2O1 (configuration not stated) | -28.2% | -52.7% | -1% | 11.5% | 16.5% | -18.1% |
| CCOC(=O)c1c(N)n(-c2ccccc2)c(=O)n(-c2ccccc2)c1=O | -8.85% | -5.3% | -30.9% | 19.4% | -31.8% | -34% |
| Clc1nc(N2CCCCC2)c2[nH]cnc2n1 | -35.2% | -6.2% | 6.75% | -9.8% | -1.6% | -0.9% |
| O=S(=O)(c1ccccc1)C1CCCCC1I (configuration not stated) | 45.9% | 3.5% | 21.4% | -30.5% | 23.7% | 18.8% |
| CCC(CC)C(=O)OCCOCCOC | 30.2% | 11.8% | 14.9% | 7.9% | 23.6% | 36.9% |
| Cn1c(=O)c(-c2ccccc2)c(O)c2ccccc21 | 14.8% | 12.4% | -2.4% | 27.4% | -8.1% | -20.4% |

| Structure (SMILES) | growth inhibition [1] | growth inhibition [2] | growth inhibition [3] | growth inhibition [4] | growth inhibition [5] | growth inhibition [6] |
| --- | --- | --- | --- | --- | --- | --- |
| CC(C)OC(=O)CCCCCc1ccccc1 | 6% | -2.7% | -29.1% | 7.85% | 2.1% | -8.4% |
| O=C(O)C12CC3(C(=O)O)CC(C(=O)O)(CC(C(=O)O)(C1)C3=O)C2=O | -11.3% | 13.4% | -24.4% | -4.15% | -28.1% | 17.3% |
| CC(=O)/C=C/c1ccc(C)cc1 | 27.1% | 9.9% | 8.75% | 4.15% | 20.6% | 10.7% |
| COc1ccc(/C=C/c2nc(=S)[nH][nH]2)cc1OC | -18.1% | -21.5% | 12.7% | 12.3% | 25.1% | -3.1% |
| CC(=O)Nc1c([N+](=O)[O-])cc(O)cc1[N+](=O)[O-] | -17.9% | -15.7% | 12.3% | -26.3% | -16.9% | -8.45% |
| NC(=O)C1=NNc2ccccc2C(=O)N1c1ccccc1 | 8.3% | -10.2% | -20.1% | 9.9% | 6.9% | 2.55% |
| CSc1ccc(OC(=O)C(C)NC(=O)C(CO)NC(=O)OCc2ccccc2)cc1 (configuration not stated) | 5.85% | 1.55% | -1.05% | -2% | -1.6% | 15.2% |
| Cc1ncc([N+](=O)[O-])cc1C(=O)O | 1% | 10% | -0.75% | -7.1% | 5.7% | -1.45% |
| CN(C)Cc1[nH]c2ccccc2c1C(=O)c1ccccc1 | -4.55% | -8.85% | -12.2% | -18.7% | -25.5% | -25.6% |
| Cc1c(C)c(C)c(S(=O)(=O)NCCNS(=O)(=O)c2c(C)c(C)c(C)c(C)c2C)c(C)c1C | 5.7% | -16.4% | -0.7% | 15.3% | -2.5% | 1.7% |
| COC(=O)c1nc(N)nc(C(=O)OC)c1C(=O)c1cccc([N+](=O)[O-])c1 | -11.1% | -19.4% | -33.2% | 30.6% | -21.7% | -16.8% |
| Ic1ccccn1 | 15.3% | -11.3% | -9.05% | -29.8% | -8.15% | -1.2% |
| CC(=O)/C(C)=C\C1C(C)=CCCC1(C)C (configuration not stated) | -4.5% | -33.4% | -27.8% | -23.3% | -14.8% | -5.85% |
| CC(=O)CC(=O)NCCCc1ccccc1 | -18.8% | -33.4% | -21.6% | 3.5% | -6.9% | -11.9% |
| CN(C)C(=S)/N=c1\ssc(=S)n1Cc1cccs1 | -11.1% | -19.5% | -19.6% | 6.75% | -9.4% | 12% |
| Nc1[nH]c(=O)nc2c1ncn2C1OC(CO)C(O)C1O (configuration not stated) | -10.3% | -27.6% | -12.3% | -3.65% | -4.25% | -10.2% |
| CN(C)C(N)=Nc1ncnc2ccccc12 | -14.6% | 15.2% | 0.45% | 15.7% | -5.85% | -1.8% |
| O=C1CSC(c2cccc(Cl)c2)N1c1ccc(-n2c(-c3ccccc3)nc3ccccc3c2=O)cc1 (configuration not stated) | -4.3% | 9.65% | 8.9% | -15.9% | 9.2% | -6.8% |
| Cc1cc(N(CCC#N)CCC#N)ccc1/C=C1N=C(/C=C\c2ccccc2)N(c2ccc(C(=O)O)cc2)C\1=O | -3.65% | -45.5% | -16.9% | -6.3% | -16.4% | -26.1% |
| Clc1ccc(C=Nc2ccc3c(c2)Cc2ccccc2-3)c(Cl)c1 | -5.15% | -33.6% | -21.6% | -3.85% | -35.2% | -2.4% |
| CCOC(=O)C(CCC(C)(C)SCc1ccccc1)(NC(C)=O)C(=O)OCC | 25.8% | -1.15% | 1.45% | 16.7% | 2.15% | 5.6% |
